Most compounds without a hit are left out; they make up all but 0.59% or so of the library.
RXFP1 agonist – RXFP1 (human) receptor agonism; AID 2676; actives 0.3% (n = 370,000); Q9HBX9; Potency, µM (series often up to 57.5 µM), for the others: at the top dose activation, usual class: activators; HEK293T-RXFP1 cAMP TR-FRET, 30 min; response scale: percent of porcine relaxin response, buffer zero; note: potency is the fitted concentration of half-maximal effect; nearly all actives have a fitted effect of over 60% in size
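HEK293 cells stably expressing RXFP1, treated 30 min at 37C with compounds plus PDE4 inhibitor Ro 20174; cAMP measured by HTRF TR-FRET. Normalized to buffer and 29 nM porcine relaxin; EC50 by Hill fit.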
B2AR arrestin – agonists driving beta-arrestin recruitment to human beta2-adrenergic receptor; actives 0.02% (n = 330,000); Potency, µM (highest dose often 46.1 µM), without a hit: top-dose activation, usual class: activators; AID 492947; beta-arrestin recruitment to beta2AR, cell-based reporter;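 note: potency is the fitted concentration of half-maximal effect; 0% = DMSO controls and full agonism = EC100 isoproterenol or metaproterenol; nearly all actives have a fitted effect of over 65% in size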
Target sequence (P07550 whole entry, looked up): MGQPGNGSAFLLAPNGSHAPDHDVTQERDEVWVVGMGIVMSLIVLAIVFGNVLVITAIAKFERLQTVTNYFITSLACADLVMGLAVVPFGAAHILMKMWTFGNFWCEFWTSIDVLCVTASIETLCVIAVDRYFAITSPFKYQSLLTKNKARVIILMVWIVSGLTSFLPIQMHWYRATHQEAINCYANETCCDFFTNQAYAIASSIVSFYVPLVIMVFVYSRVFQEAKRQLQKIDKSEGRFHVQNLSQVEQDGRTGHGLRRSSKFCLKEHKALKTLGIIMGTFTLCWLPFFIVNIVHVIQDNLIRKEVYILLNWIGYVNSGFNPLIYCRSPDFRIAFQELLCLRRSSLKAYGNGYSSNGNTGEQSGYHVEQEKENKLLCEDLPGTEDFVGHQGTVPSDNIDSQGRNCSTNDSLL
Chronic BCR inh – blocks chronic active B-cell receptor signaling. ABC-DLBCL IkBa-CBG/CBR reporter, luminescence ratio, 4 h. AID 493014. Potency, µM (highest dose often 46.1 µM), inactives show at the top dose activity change, negative = inhibition, hits mostly inhibitors. actives 0.05% (n = 340,000); active = well fitted inhibition curve with a large enough effect in the signal ratio, with a control signal flat, not every such curve was filed as active; inconclusive = small, poorly fitted or top-dose-only effect, or effect the other way, or a change in a side signal; the % refers to the signal ratio;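 note: potency is the fitted concentration of half-maximal effect; plate controls were basal doxycycline-induced cells for no effect and cells given 10 µM MG132 for full effect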
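Compounds up to 46 uM were incubated four hours with TMD8 cells whose green CBG68 luciferase is fused to IkappaBalpha; red CBR luminescence normalised the signal, and concentration-effect curves were fitted to fusion, red and ratio data.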
RXFP1 antag – RXFP1 (human) relaxin receptor antagonism. Q9HBX9. HEK293-RXFP1, relaxin-stimulated cAMP HTRF, 30 min; hits give low values. activity change, negative = inhibition, % at 57.5 µM. actives 0.59% (n = 350,000). AID 1259400;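 active = activity change of -60% or lower, but not beyond a set lower limit; inconclusive = change between -60% and -40%, or beyond the set limit; inactive = change above -40%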
An asterisk follows results filed as active; ? = inconclusive; nt = not tested or not shown; ! = not confirmed by another sample. Unless noted, calls come from the whole dose curve; as a rule, active = well fitted activation curve with a large enough effect; inconclusive = small, poorly fitted or top-dose-only effect; inactive = flat fitted curve, though single readings scatter. Unless noted, % is set by controls: 0 for no effect and ±100 for the full control effect.

SMILES	RXFP1 agonist	B2AR arrestin	Chronic BCR inh	RXFP1 antag
Cc1cc(C)n2nc(C(=O)Nc3ccc4c(c3)OCO4)nc2n1	19%	0%	?	-7
Cc1ccc(-n2nnnc2-c2ccccc2)cc1	0%	0%	-12%	-16
Cc1cccc2cc(C#N)c(SCC(=O)NCc3cccs3)nc12	13µM*	0%	2%	1
O=C(c1ccc(Br)cc1)C(CN1CCOCC1)c1ccccc1 (stereo not given)	1%	0%	?	?
CC1=C(C(=O)Nc2cccnc2)C(c2ccccc2)n2nc(SCc3ccccc3F)nc2N1 (stereo not given)	2%	nt	nt	nt
CCc1ccc2c(c1)/C(=C/C(=O)c1cccs1)C(=O)N2	1%	-3%	?	-92*
COc1ccc2c(CNCCc3ccccc3OC)c(C(=O)O)n(Cc3ccc(F)cc3Cl)c2c1	7%	nt	nt	nt
CN(C)c1ccc(N/C=C/C(=O)c2ccco2)cc1	1%	0%	?	-64*
COc1ccc(-c2ccc(CCC(=O)O)n2-c2ccccc2O)cc1	0%	0%	16µM*	-7
CC(C)OC(=O)c1c(NC(=O)C2c3ccccc3Oc3ccccc32)sc2c1CCCC2	22µM*	nt	nt	4
O=C(COc1cccc2ccccc12)Nc1cc(Cl)ccc1C(=O)O	2%	0%	0%	-81*
Oc1c(Cl)cc(CN2CCOCC2)c2cccnc12	0%	3%	-10%	-19
COc1cccc(-n2c(-c3ccccc3)c[nH]c2=S)c1	-1%	0%	?	-79*
COc1ccc([N+](=O)[O-])cc1N(CC(O)CN1CCCC1)S(=O)(=O)c1ccc(C)cc1 (stereo not given)	-1%	0%	7%	-66*
N#CC1C(=O)c2ccccc2C1c1ccccc1 (stereo not given)	nt	nt	nt	-92*
CC(C)c1ccc(NC(=O)c2cc3c(=O)oc4ccccc4c3s2)cc1	0%	nt	nt	5
O=C(Nc1cccc2c(=O)cc(-c3nn[nH]n3)oc12)c1ccc(OCCCCc2ccccc2)cc1	nt	nt	nt	-29
Oc1ccc(CNCc2ccc3c(c2)OCO3)c2cccnc12	-2%	14%	15µM*	nt
CCOC(=O)C1(Cc2ccccc2C(F)(F)F)CCN(C2CCN(C(C)=O)CC2)CC1	1%	0%	?	-63*
O=C(OCc1nnc(-c2ccccc2)o1)c1ccc(Br)o1	0%	0%	-2%	-73*
O=C(CSC1=Nc2ccccc2C2CC=NN12)Nc1ccc2c(c1)OCO2 (stereo not given)	2%	0%	-16%	-16
COc1ccc(OC)c(CNC(=O)CCCn2nc(C)c3c(C)n(-c4ccc(C)cc4)nc3c2=O)c1	0%	nt	nt	5
Cc1ccc(OCC(=O)N/N=C/C=C/c2ccco2)c(Br)c1	0%	?	?	-76*
O=C1CCC(c2ccccc2)c2ccccc21 (stereo not given)	nt	nt	nt	-7
C=Cc1ccc2c(c1)N(C)C(=C)S2	1%	0%	-10%	-119*
SMILES	RXFP1 agonist	B2AR arrestin	Chronic BCR inh	RXFP1 antag
CCNC(=O)[C@@H]1CCCN1C(=O)[C@H](CCCN=C(N)N)NC(=O)[C@H](CC(C)C)NC(=O)CNC(=O)[C@H](Cc1ccc(O)cc1)NC(=O)[C@H](CO)NC(=O)[C@H](Cc1c[nH]c2ccccc12)NC(=O)[C@H](Cc1cnc[nH]1)NC(=O)[C@@H]1CCC(=O)N1	nt	nt	nt	-9
CCCCC(Sc1nc2cc3c(cc2c(=O)n1CCCC(=O)NCc1ccc2c(c1)OCO2)OCO3)C(=O)OCC (stereo not given)	5%	nt	-3%	-8
CCCCCCCCCn1c2c(c(=N)c3c1CCC3)CCCC2	-1%	-1%	?	-81*
Cc1cccc(N2CCN(C(=O)c3cccn3-c3nnc(N4CCCCC4)s3)CC2)c1C	14%	nt	nt	-68*
CC(=O)c1cccc(NC(=O)CC(c2ccc(C)cc2)N2Cc3ccccc3C2=O)c1 (stereo not given)	0%	nt	nt	nt
CC/C=C(\C(=O)N[C@H]1C(=O)N2C(C(=O)OCOC(=O)C(C)(C)C)=C(COC(N)=O)CS[C@H]12)c1csc(N)n1	nt	nt	nt	-6
O=C(CCCn1c(=O)c2cccn2c2ccccc21)NCCc1ccc(Cl)cc1	-1%	nt	nt	-71*
Cc1ccc2c(C)cc(=S)[nH]c2c1	28µM*	0%	1%	8
Nc1nonc1C(=O)NCCN=Cc1cc(Cc2ccccc2)cc(Br)c1O	2%	-1%	2%	-73*
O=C(Nc1ccc(Br)c2ccccc12)c1ccc2ccccc2c1O	?	0%	?	1
O=C(CNC(=O)N1CC(=O)Nc2ccccc21)NCc1ccccc1Cl	-1%	0%	-3%	-61*
O=C1Cc2c(-c3ccccc3)cc(-c3cccc(Cl)c3)nc2-c2ccccc2N1	nt	nt	nt	7

Screening data deposited in PubChem by National Center for Advancing Translational Sciences (NCATS).
